Consider 53 compounds from ChEMBL document CHEMBL4513216, “Probing the Open Global Health Chemical Diversity Library for Multistage-Active Starting Points for Next-Generation Antimalarials” (ACS Infect Dis, 2020).

The whole screen tested about 69,000 compounds, of which about 8,600 (12%) showed an effect of 50% or more. For the sample, strong results were picked, then their nearest neighbours and some compounds at random.

The assay concerns Plasmodium berghei. Description: Screen against P. berghei liver stage (PbLuc), transformed with Luciferase, at 10uM. The conditions noted are these: tested at 10 uM. Type of assay: functional, HepG2.
For `CNC(=O)CS(=O)(=O)Cc1coc(-c2cccc(F)c2)n1`, the INHIBITION is reported as -11.3%.

For the compound `COc1cccc(OCCCc2cc(C#N)ccn2)c1`, the INHIBITION amounted to 55.6%. On to `Cn1cc(CN2C[C@@H]3COC[C@]3(COc3ccc(C#N)cn3)C2)cn1`, for which the INHIBITION amounted to -43.2%. In the case of `CC(CNC(=O)c1cccc(C#N)c1)N1CCc2ccccc21` (stereo not drawn), the INHIBITION is listed as -8.51%. Take `CN1CCN(c2ccc(NCc3ccc([S+](C)[O-])cc3)cn2)CC1` (stereo not drawn): the INHIBITION is reported as 47.4%. Take `CC(C)N1[C@@H](C(=O)NCCN(C)C)C[C@H]2CN(c3ncccn3)C[C@H]21`: the INHIBITION came to 37.8%. In the case of `NS(=O)(=O)CCNC(=O)c1cc2ccccc2nc1N1CCCC1`, the INHIBITION turned out to be 2.91%. For the compound `Cc1ccc2cnn(CCC(=O)Nc3c(C)nn(C)c3C)c2c1`, the INHIBITION was determined as -8.19%.

In the case of `CNc1cc(N2CCCC2CNCc2cnc(C)s2)ncn1` (stereo not drawn), the INHIBITION stood at 7.61%. Regarding `CC(=O)c1cccc(NC(=O)CN2CCCCC2C)c1` (stereo not drawn), the INHIBITION came to 14%. For `CC(=O)N1CCCN(C(=O)c2ccc(Sc3ccccn3)cc2)CC1`, the INHIBITION was found to be -0.217%. Turning to `CNC1CCN(C2CCN(c3ccc(-c4ccco4)cc3)CC2)CC1`, the INHIBITION amounted to 49%. On to `CC(C)n1cnc2c1C(C(=O)N(C)C)N(Cc1ccccc1)CC2` (stereo not drawn), for which the INHIBITION is listed as 4.61%. As for `CN(Cc1cccs1)C(=O)CN1CCCC1Cn1cncn1` (stereo not drawn), the INHIBITION stood at 23.5%.

As for `CN(Cc1ccc(OC(F)F)cc1)C(=O)CS(=O)(=O)c1ccc(Cl)cc1`, the INHIBITION is recorded as 34.7%. For `CN(Cc1ccco1)C[C@H]1OC[C@@H]2CCN(Cc3cccs3)C[C@@H]21`, the INHIBITION is 25.4%. Consider `O=C(c1ccc(F)cc1)N1C[C@@H]2OCCN(c3ncccn3)[C@@H]2C1`, for which the INHIBITION was 10%. Consider `O=C(CCn1ccc2ccccc21)Nc1ccnn1CC1CCOC1` (stereo not drawn), for which the INHIBITION was 10.1%. To `CN(C)C(=O)[C@@H]1C[C@@H]2CCN(C3CCOCC3)C[C@@H]2O1` belongs 14.5%; to `Cc1cc(CN2C[C@@H]3CN(C(=O)c4cccn4C)CCO[C@@H]3C2)no1`, 89.3%; to `O=C(C1CCCc2[nH]ncc21)N1CCCC1` (stereo not drawn), 17.4%. As for `CCOC(=O)NCCC(=O)NCc1ccnc(Oc2ccc(F)cc2)c1`, the INHIBITION came out at 21.5%. For the compound `Cc1cc(C(=O)NCCc2cn3nc(C)sc3n2)c(C)o1`, the INHIBITION amounted to -98.6%. With `O=C1NCCN1C1CCN(Cc2nc(-c3ccsc3)no2)CC1` the figure was 85.4%; with `c1cncc(CN2CCCn3nnc(CN4CCCC4)c3C2)c1`, -19.8%; with `CCS(=O)(=O)NC(CCSC)C(=O)Nc1cc(F)ccc1C` (stereo not drawn), 67.1%. As for `CCc1nc2c(s1)C(N(C)C(C)=O)CCC2` (stereo not drawn), the INHIBITION was 6.33%.

On to `CN1CC2(CCN(C(=O)c3ccc4c(=O)n(C)cnc4c3)C2)OC1=O` (stereo not drawn), for which the INHIBITION stood at 88.2%. As to `Cc1nc2cc(C(=O)N3C[C@@H](NS(C)(=O)=O)[C@H](C(C)C)C3)ccc2[nH]1`, the INHIBITION is given as 39%. Turning to `CC(=O)N1CCC(N2CC(Cc3nccc4ccn(C)c34)C2)CC1`, the INHIBITION amounted to 28%. With `O=C(C1CCOCC1)N1CCO[C@H]2[C@H](Oc3cccnc3)CC[C@@H]21`, the INHIBITION is reported as 10%.

Take `CCCN(CCC)S(=O)(=O)c1cc(NC(C)=O)ccc1C`: the INHIBITION is reported as 71.2%. To `c1nn(C2CCCCC2)cc1-c1cncn1CCCN1CCCCC1` belongs 18.75%; to `CC1CN(C)CCN1C(=O)c1ccn(-c2cccc(Cl)c2)n1` (stereo not drawn), 10%. Take `CN(Cc1ccc([S+](C)[O-])cc1)c1cncc(Br)c1` (stereo not drawn): the INHIBITION is on record as 58.4%. Take `CNC(=O)NC(=O)CCN1CCOC(c2ccc(Br)cc2)C1` (stereo not drawn): the INHIBITION came to -65.1%. With `CNC(=O)CN1CCOCC2(CN(CCC(F)(F)F)CCO2)C1` (stereo not drawn) the figure was 43.9%; with `O=C(CN1CCC(c2ccnn2CCO)CC1)NC1CCCC1`, -11.4%; with `O=c1oc(-c2ccc(F)cc2)nn1CN1CCN(CC2CC2)CC1`, 30.6%. Take `Cc1c[nH]c(CN2CCCCC2CCN(C)C)c(C)c1=O` (stereo not drawn): the INHIBITION is given as 38.8%.

In the case of `COc1cccc(CN2CCC(CO)(Cc3ccc(Cl)cc3)CC2)c1O`, the INHIBITION is reported as 85.4%. Take `Cn1c(CN2CCCC(N3CCCCCC3)C2)cc(=O)n(C)c1=O` (stereo not drawn): the INHIBITION is reported as -10.9%. With `Cn1cc(-c2nnn3c2COC(CNCc2cccnc2)C3)cn1` (stereo not drawn), the INHIBITION was found to be 27.4%. To `CCNc1ccnc(NCc2cn3nc(C)sc3n2)n1` belongs -49.3%; to `Cn1cncc1-c1nnc([C@H]2CCN(Cc3ccc(F)c(F)c3)C2)o1`, 11.4%. On to `COC(=O)CC1CCN(C(=O)Nc2ccc(-c3ccn[nH]3)cc2)C1` (stereo not drawn), for which the INHIBITION is reported as 37.7%. Consider `NC(=O)c1ccc(NC(=O)N2CCN(c3cccs3)CC2)c(F)c1`, for which the INHIBITION was 44.3%. For `CCOc1cc(CN[C@@H]2COC[C@H]2Cc2cc(C)no2)ccc1O`, the INHIBITION was 74.9%. With `CC(=O)c1ccc(N2CCN(C(=O)NCc3cc[nH]n3)CC2)cc1` the figure was 48.4%; with `Cc1nc(CCNC(=O)CC2CCN(C(C)C)CC2)sc1Cl`, 60.9%; with `CN(C)C(=O)CO[C@@H]1CN(Cc2ccccc2F)[C@@H]2CCCO[C@@H]21`, -1.83%.

Take `CCS(=O)(=O)N1CCOC2(CCCN(c3ccccn3)C2)C1` (stereo not drawn): the INHIBITION is reported as 50.7%. As to `c1ccc(CN2CCC3(CC2)CC(Oc2cccnc2)C3)nc1`, the INHIBITION is on record as 31.2%.
